Source: the supplement of paper PMC11624193, “Coupling cellular drug-target engagement to downstream pharmacology with CeTEAM” (Nature Communications, 2024)
Structures can show the parent of a compound that is named as a salt. A number with no mark means an inactive call.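 The calls were made as follows: active = log2 fold change beyond 2 SD from the library mean after excluding viability outliers; inactive = within 2 SD.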

Each compound was assayed against PARP1 L713F-nLuc biosensor (HCT116) (UniProt P09874) (assay: PARP1 L713F-nLuc/akaLuc ratio relative to DMSO control (biosensor stabilization) (fold change); higher = more PARP1 biosensor stabilization (target engagement / stabilizer), active = hit call of the paper). Conditions: stock concentration (mM; final µM = stock mM x 1): 10; 24 h.
Chain of PARP1 L713F-nLuc biosensor (HCT116) (P09874 whole entry L713F, looked up): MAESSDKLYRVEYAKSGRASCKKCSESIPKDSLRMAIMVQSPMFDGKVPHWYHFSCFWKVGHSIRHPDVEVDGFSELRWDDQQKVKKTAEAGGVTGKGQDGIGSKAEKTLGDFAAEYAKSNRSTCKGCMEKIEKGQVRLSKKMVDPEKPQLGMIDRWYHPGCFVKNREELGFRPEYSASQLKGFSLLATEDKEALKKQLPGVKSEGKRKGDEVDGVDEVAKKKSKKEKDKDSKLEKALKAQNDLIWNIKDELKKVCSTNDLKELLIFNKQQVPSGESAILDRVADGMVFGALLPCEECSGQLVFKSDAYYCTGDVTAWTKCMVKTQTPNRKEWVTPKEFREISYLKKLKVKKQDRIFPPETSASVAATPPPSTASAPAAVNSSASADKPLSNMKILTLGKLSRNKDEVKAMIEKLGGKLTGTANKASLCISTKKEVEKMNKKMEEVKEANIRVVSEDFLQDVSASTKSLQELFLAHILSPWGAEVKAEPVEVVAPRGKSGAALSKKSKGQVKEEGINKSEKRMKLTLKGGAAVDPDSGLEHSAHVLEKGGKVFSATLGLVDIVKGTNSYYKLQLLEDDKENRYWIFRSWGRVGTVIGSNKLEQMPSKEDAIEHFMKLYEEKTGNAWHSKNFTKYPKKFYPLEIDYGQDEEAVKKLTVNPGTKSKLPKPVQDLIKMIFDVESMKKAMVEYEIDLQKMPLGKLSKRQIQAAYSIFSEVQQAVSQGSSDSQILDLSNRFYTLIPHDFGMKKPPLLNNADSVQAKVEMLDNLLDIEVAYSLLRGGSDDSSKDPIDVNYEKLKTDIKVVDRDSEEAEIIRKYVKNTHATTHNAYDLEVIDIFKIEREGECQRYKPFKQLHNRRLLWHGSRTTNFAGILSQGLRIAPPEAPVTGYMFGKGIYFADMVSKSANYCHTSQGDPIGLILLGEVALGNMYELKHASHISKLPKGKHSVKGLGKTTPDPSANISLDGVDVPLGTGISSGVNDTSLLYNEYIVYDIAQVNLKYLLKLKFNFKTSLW

Row | Structure (SMILES) | PARP1 L713F-nLuc/akaLuc ratio
1 | CNC(=O)c1ccc2cc([C@@]3(O)CCn4cncc43)ccc2c1 [TAK-700 (Orteronel)] | 0.776
2 | CC(C)c1c(C(=O)Nc2ccccc2)c(-c2ccccc2)c(-c2ccc(F)cc2)n1CC[C@@H](O)C[C@@H](O)CC(=O)O [Atorvastatin Calcium] | 0.363
3 | COC(=O)c1cc(CN2CCN(C(=N)N)CC2)cc(C(=O)N2CCN(C(=O)c3ccc(C(=N)N)cc3)CC2)c1 [CBB1007 (trihydrochloride)] | 0.723
4 | CCCC(CCC)C(=O)O [Valproic acid (sodium salt)] | 0.704
5 | COc1cc2ncnc(Nc3ccc(NC(=O)c4ccccc4)cc3)c2cc1OC [Aurora kinase inhibitor-2] | 1.35
6 | C[C@H](Nc1ncnc2[nH]cnc12)c1cc2ccc(F)cc2nc1-c1ccccn1 | 0.767
7 | C=C(c1ccc(C(=O)O)cc1)c1cc2c(cc1C)C(C)(C)CCC2(C)C [Bexarotene] | 0.719
8 | C/C(=N\NC(=O)c1cccc(S(=O)(=O)N2CCN(C)CC2)c1)c1cc(Cl)ccc1O [Seclidemstat] | 0.552
9 | Cc1cc(Nc2nc(N[C@@H](C)c3ccc(F)cc3)c(C#N)cc2F)n[nH]1 | 13.6 (active)
10 | Nc1ncc(-c2cccc(N3CCNCC3)c2)cc1C(=O)Nc1ccncc1 [PKC-iota inhibitor 1] | 1.02
11 | O=C(/C=C/c1ccc(O)c(O)c1)c1ccc(O[C@@H]2O[C@H](CO)[C@@H](O)[C@H](O)[C@H]2O)c(O)c1O [Marein] | 0.984
12 | C[C@]12CC[C@@H]3c4ccc(O)cc4C[C@@H](CCCCCCCCC[S+]([O-])CCCC(F)(F)C(F)(F)F)[C@H]3[C@@H]1CC[C@@H]2O (stereo partly drawn) [Fulvestrant] | 0.949
13 | O=C(c1cc(Cc2n[nH]c(=O)c3ccccc23)ccc1F)N1CCn2nc(C(F)(F)F)nc2C1 [Fluzoparib] | 3.72 (active)
14 | CCS(=O)(=O)N1CCN(c2ccc(Nc3ncc(C(N)=O)c(NC4CC4)n3)cc2)CC1 [Cerdulatinib] | 1.82
15 | N#Cc1cc(F)cc(Oc2ccc3c(c2C(F)F)[C@@H](O)C(F)(F)S3(=O)=O)c1 | 1.92
16 | O=C(NC[C@H](O)CN1CCc2ccccc2C1)c1ccnc(NC2CCC2)c1 | 0.738
17 | N#Cc1ccc(COC[C@H]2O[C@@H](n3c(NCc4ccc(Cl)c(Cl)c4)nc4c(N)ncnc43)[C@H](O)[C@@H]2O)cc1 | 0.717
18 | CNC(=O)c1ccc(C)c(-n2c(C)cc(OCc3ccc(F)cc3F)c(Br)c2=O)c1 | 0.728
19 | Nc1nc(=S)c2[nH]cnc2[nH]1 [6-Thioguanine] | 1.43

Row | Structure (SMILES) | PARP1 L713F-nLuc/akaLuc ratio
20 | c1cc(-c2cnn3cc(-c4ccc(OCCN5CCCCC5)cc4)cnc23)ccn1 [Dorsomorphin] | 1.11
21 | Cn1cc(Nc2nccc(N3C[C@H]4CC[C@@H](C3)N4C(=O)[C@@H]3CC3(F)F)n2)cn1 [Brepocitinib (P-Tosylate)] | 0.619
22 | CCCCCCCCc1ccc(CCC(N)(CO)CO)cc1 [Fingolimod (FTY720) HCl] | 0.577
23 | CCCOc1ccn2c(C(C)=O)cc(-c3cccc(OC)c3)c2c1 | 1.56
24 | CN(C)C(=N)NC(=N)N [Metformin HCl] | 0.701
25 | N#Cc1ccc(-c2csc(NN=C3CCCC3)n2)cc1 [Remodelin (hydrobromide)] | 0.897
26 | CC#CC(=O)N1CCC[C@H]1c1nc(-c2ccc(C(=O)Nc3ccccn3)cc2)c2c(N)nccn12 [Acalabrutinib (ACP-196)] | 1.28
27 | CCCCCCCCCCCCC/C=C/[C@@H](O)[C@H](CO)NC(=O)CCCCCCC [C8-Ceramide] | 0.658
28 | O=C1C(Cl)=C(NCCN2CCOCC2)C(=O)c2ncccc21 | 0.636
29 | CC[C@H](C)C(=O)O[C@H]1C[C@H](O)C=C2C=C[C@H](C)[C@H](CC[C@@H](O)C[C@@H](O)CC(=O)O)[C@H]21 [Pravastatin sodium] | 0.829
30 | COc1cc(OC)c(/C=C/S(=O)(=O)Cc2ccc(OC)c(NCC(=O)O)c2)c(OC)c1 | 0.583
31 | N#Cc1ccc(C(c2ccc(C#N)cc2)n2cncn2)cc1 [Letrozole] | 1.4
32 | Clc1ccc(-c2csc(NN=C3CCCC3)n2)cc1 | 0.775
33 | CC(C)c1c(-c2ccccc2)nc2c(C#N)c[nH]n2c1=O | 0.786
34 | O=c1[nH]c(=O)n([C@H]2C[C@H](O)[C@@H](CO)O2)cc1F [Floxuridine] | 0.549
35 | NS(=O)(=O)NCCNc1nonc1/C(=N/O)Nc1ccc(F)c(Br)c1 | 0.587
36 | O=c1c2c([nH]n1-c1nc3ccccc3s1)CCCC2 | 0.788
37 | CCN(CC)Cc1cc(Nc2ccnc3cc(Cl)ccc23)ccc1O [Amodiaquine (dihydrochloride dihydrate)] | 0.819
38 | S=C(NCc1ccc2c(c1)OCO2)N1CCN(c2ncnc3c2oc2ccccc23)CC1 [Amuvatinib (MP-470)] | 0.659
